Screens as filed in PubChem.
Pf Dd2 growth – qHTS Primary assay for Inhibitors of Plasmodium falciparum Dd2 growth in vitro. AID 1347417, 2020. 120,000 tested, 4.3% active. Potency, µM (titrated, usually from 28.9 µM), for the others: at the highest dose activity, negative = inhibition, actives largely listed as inhibitors. P. falciparum Dd2 growth, SYBR Green, 72 h; active = well fitted inhibition curve with a large enough effect;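 also: plate controls were DMSO vehicle for no effect and reference drug for full effect; nearly all actives have a fitted effect of over 65% in size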
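Readout: SYBR Green fluorescence, 485 nm excitation, 535 nm emission, after ~16 h lysis at 37C. Before that, Dd2-infected red cells (2.5% hematocrit) grew 72 h with compound, 29 uM top final concentration.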
Active calls of the source: *; i = inactive; [ ] = dose if it differs, or a comment. Only a selection was taken, and hits are over-represented in it overall. Potency is read from the fitted curve at half-maximal effect.

SMILES | Pf Dd2 growth
CCC(C)NC(=O)c1sc2nc(C)c(C(=O)Nc3ccc(C)cc3C)c(-c3ccccc3Cl)c2c1N (centres undefined) | 3.2µM*
Cc1nn(-c2ccccc2[N+](=O)[O-])c(C)c1[C@@H]1C=C[C@@H](NCc2ccco2)C1 | 11µM*
COc1ccc(C(=O)Nc2ccc([C@H]3OCC(=O)N(C)[C@@H]3CO)cc2)cc1 | -8%[44.1 µM]
CC(C)CN1C(=O)c2ccccc2C(C(=O)NCc2ccco2)C12CCCC2 (centres undefined) | -21%
CC(=O)N1CCCC(c2nn(C)c(=O)n2C(C)C)C1 (centres undefined) | 35%
Cc1cc(C)nc(CNC2CCN(c3nc(C)nc4sccc34)CC2)n1 | -8%
O=C(NCCc1nc2ccccc2n1Cc1ccc(Cl)cc1)c1ccccc1 | 9%
CC1CCCCN1Cc1nnc2cc(-c3nc(-c4ccccc4)no3)ccn12 (centres undefined) | -18%
Cc1ccc(F)cc1NC(=O)c1cc(-c2ccc[nH]2)n[nH]1 | -14%
CC(C)c1ccc(CNC(=O)c2ccc(CN3C(=O)NC4(CCOCC4)C3=O)cc2)cc1 | -2%
COc1cccn(CC(=O)N(Cc2ccc(SC)cc2)C2CC2)c1=O | -21%
CCc1nc2c(c(-c3ccc(Cl)cc3)n1)CN([S+](=O)([O-])c1ccc(C)cc1)CC2 | i
Cc1ccc(C)c(NC(=O)Nc2cc3c(cc2N2CCCCC2)n(C)c(=O)n3C)c1 | 10µM*
O=C(Nc1ccc2cn[nH]c2c1)c1ccc2c(c1)OCCN(c1ccccc1)C2 | 11µM*
O=C1CCCCCN1CCC(=O)N1CCn2nc(Cc3ccccc3)cc2C1 | -20%
CC(C)c1ccc(OCC(=O)c2ccc3c(c2)N(CCCC(=O)N2CCOCC2)C(=O)CO3)cc1 | 13µM*
C[C@]1(CO)[C@H]2Cc3sc(NC(=O)C4CCC4)nc3[C@@H](CC(=O)N3CCOCC3)[C@]2(C)CC[C@H]1O | i
COC(=O)[C@@H]1Cc2ncn(Cc3ccccc3)c2CN1S(=O)(=O)c1cccs1 | i
COc1ccc(S(=O)(=O)N(CC(=O)NCc2ccccc2)c2ccc(C)cc2)cc1OC | 15%
O=C(Nc1ccccc1)c1cnc2c(c1)N(C(=O)Cc1ccc(O)cc1)CCC2 | -20%[44.1 µM]
CCN(CC)c1ccc(C(=O)N2CCC(c3c[nH]c4ccccc34)(c3c[nH]c4ccccc34)CC2)cc1 | 4µM*
Cc1sc2cc(C(=O)NC(C)(C)C)[nH]c2c1CN1CCCCC1 | -9%
Cc1cccc(CN2C(=O)c3ccccc3S(=O)(=O)c3ccc(C(=O)N4CCCC4)cc32)c1 | i
COc1ccc(-c2nc3c(c(=O)[nH]2)CCN(C(=O)COc2ccc(F)c(F)c2)C3)cc1 | 1%
Cc1cc(C)n(-c2nc3ccccc3nc2Nc2cc(Cl)ccc2C)n1 | 31%
SMILES | Pf Dd2 growth
CCn1ncc(N2CCC(NC(=O)c3sccc3C)CC2)cc1=O | -10%
COCc1cc(C[C@H]2CNCC[C@H]2CC(=O)N2CCN(c3ccccc3OC)CC2)no1 | -21%
O=C(NC[C@H]1OC[C@@H](NC2COC2)[C@@H]1O)c1ccncc1 | 23%[44.1 µM]
COc1cccc(NS(=O)(=O)c2ccc3[nH]c4c(c3c2)CCCCCC4)c1 | -27%
COc1cccc(CN2C(=O)C3(CCOCC3)CC2c2nnnn2C(C)(C)C)c1 (centres undefined) | 1%
COCc1noc([C@@H]2CN(Cc3cccc(Cl)c3F)C[C@H]2C(N)=O)n1 | 23%
O=C(c1ccc2c(c1)N(Cc1ccccc1F)C(=O)c1ccccc1S2(=O)=O)N1CCCCC1 | i
COCCN1CCCCCC(O)c2cc(C(=O)NCc3ccccc3OC)ccc21 (centres undefined) | i
COc1cccc(CC(=O)NCCC2CCN(C(=O)Nc3ccccc3C)CC2)c1 | -10%
CCCN(C)C(=O)c1cn2cc(-c3cccc(Cl)c3)n(CC=C(C)C)c(=O)c2n1 | 13µM*
Cc1cc(Nc2cccc(F)c2)n2nc(-c3ccco3)nc2n1 | -16%
CN(Cc1ccccc1CN1CCCC1)c1nccc(-c2ccccn2)n1 | 3.5µM*
N#Cc1ccc(CN2CC3(Cc4ccccc4NC3=O)C2)cc1 | 2%
COc1cccc(NC(=O)c2ccc(-c3nnc4ccc(NC(=O)C5CCC5)cn34)cc2)c1 | 0.28µM*
CCOCCn1nc(C)cc1-c1nc(-c2ccc(C)nn2)no1 | -27%
CCN1CCN(c2ccc(C(=O)N3CCCC(c4ccccc4)CC3)cn2)CC1 (centres undefined) | -23%
C=Cc1ccc(Cn2c(=O)c(-c3noc(C)n3)c3n(c2=O)CCCCC3)cc1 | i
Cc1ccc(NC(=O)C(=O)NCC(c2cccnc2)N2CCN(Cc3ccccc3)CC2)cc1F (centres undefined) | 8.9µM*
COc1ccccc1C(=O)N1CC[C@H]2COC(=O)N2c2cc(F)ccc2C1 | 1%[44.1 µM]
Cc1ccc(O)c(NC(=O)COCc2cc(-c3ccco3)on2)c1 | 18%
CC(C)NC(=O)N1CC[C@@H](CC(=O)O)[C@@H](CC2=NCCc3ccc(C(C)(C)C)cc32)C1 | i
Cc1nc(NC(C)c2nc(-c3cccnc3)no2)c2cccnc2n1 (centres undefined) | 3.5µM*
COc1ccc(CN2CCCCCNC(=O)CC2c2ccccc2)cc1Cn1ccnc1 (centres undefined) | 2µM*
CCC1=C(C(=O)OC)C(c2ccccc2C)N2C(CC(=O)NCC3CC3)=CSC2=N1 (centres undefined) | -13%
CCOc1ccccc1CN1CCN(S(=O)(=O)c2ccccc2)CC1 | 12%
SMILES | Pf Dd2 growth
COc1ccc(C2Nc3ccccc3-c3cc(C)nn32)cc1OC (centres undefined) | 8%
Cc1ccccc1C(=O)N1CCC(N2CCCCCC2=O)CC1 | -4%[44.1 µM]
Cc1ccc(CN2C(=O)NC3(CCCN(C(=O)c4cccc(Cl)c4)C3)C2=O)cc1 (centres undefined) | i
Cc1ccc(-c2nc3cccnc3s2)cc1NC(=O)C(C)C | -21%
CC(CCc1ccccc1)NC(=O)Cn1cccc1-c1nc(-c2ccc3c(c2)OCO3)no1 (centres undefined) | i
CN(C)c1ccc(CN2CCC3(CC2)C(C(=O)O)CC(=O)N3C)cn1 (centres undefined) | -12%
Cc1cc2cc(-c3c(C)noc3C)nc(N(C)C)c2o1 | i
COc1ccccc1NC(=O)NCc1cccn1Cc1ccccc1 | 0%
CCn1ncc(CN2CCCN(S(C)(=O)=O)C(c3ccccc3)CC(=O)NCC2)c1C (centres undefined) | -12%
Cc1cccc(NC(=O)N2CCC(CC(=O)NCc3ccccc3)C2)c1C (centres undefined) | -13%
CCNC(=O)N1CCC(N2C(=O)C3(CCCC3)C2c2ccccc2)CC1 (centres undefined) | 11µM*
CS(=O)(=O)N1CCCN(C(=O)c2ccsc2)CCNC(=O)CC1c1ccccc1 (centres undefined) | 3%
CCn1c2c(c(=O)n3ncc(C(=O)Nc4ccc(F)cc4Cl)c13)CN(Cc1ccc(OC)cc1)CC2 | 11µM*
C=CCNC(=O)CC1CCCN(c2cnn(CC)c(=O)c2)C1 (centres undefined) | 21%
Cc1nc([C@@H]2CN(C(=O)CN3CCCCCC3)C[C@H]2C(N)=O)n[nH]1 | 4%
O=C(O)c1cncc(-c2cccc(CN3CCOCC3)c2)n1 | -16%
Cc1ccc(C(=O)N2CCC(OC3CCN(C)CC3)CC2)cc1F | -10%
Cc1ccc(F)c(OCC(=O)c2ccc3c(c2)N(CCCC(=O)NC2CC2)C(=O)CO3)c1 | -14%
O=C(C1CCCC1)N1CCC(N2CC(OCC3CC3)C23CCOCC3)CC1 (centres undefined) | i
CCN1CCC2(Cc3ccccc3CN(C(=O)Cc3ccc(O)cc3)C2)C1 (centres undefined) | -21%
